Measurements reported in the supplement of paper PMC6555819.

Assays:
Assay in all cases: PBM binding z-score (relative to random genomic background probes); higher = stronger binding; sequences stand for … in GC…GCGATTGACAGCGTAGAATGAAGG
[1] = tested on: PPARg:RXRa DBDmut IVT, anti-RXR (DBD mutation: RXRa K156A/R161A, NR concentration 270 nM, RXRa partner concentration 90 nM)
Method in brief: (§1)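 On custom Agilent 4×180K arrays, double-stranded probes with 34-nt variable regions carried direct-repeat seeds, single-nucleotide variants, half-site ablations or random human genomic background. Ligand-free nuclear receptor dimers were applied for 1 h, and binding was read with antibodies against each partner (one per run). Binding z-scores come from regression-normalized fluorescence, with the random background probes as reference.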

[2] = tested on: PPARg:RXRa IVT, anti-PPARg (NR concentration 270 nM, RXRa partner concentration 90 nM)
Method in brief: as §1

[3] = tested on: PPARg DBDmut:RXRa IVT, anti-PPARg (DBD mutation: PPARg1 K132A/R137A, NR concentration 270 nM, RXRa partner concentration 90 nM)
Method in brief: as §1

[4] = tested on: PPARg DBDmut IVT, anti-PPARg (DBD mutation: PPARg1 K132A/R137A, NR concentration 270 nM)
Method in brief: as §1

[5] = tested on: PPARg homodimer (NR concentration 180 nM)
Method in brief: as §1

[6] = tested on: PXR:RXRa (NR concentration 270 nM, RXRa partner concentration 90 nM)
Method in brief: as §1

[7] = tested on: PXR homodimer (NR concentration 270 nM)
Method in brief: as §1

[8] = tested on: RARa:RXR (NR concentration 270 nM, RXRa partner concentration 90 nM)
Method in brief: as §1

[9] = tested on: RARa homodimer (NR concentration 270 nM)
Method in brief: as §1

[10] = tested on: RARb:RXRa (NR concentration 270 nM, RXRa partner concentration 90 nM)
Method in brief: as §1

GTACCAAGGTGAATAGGTCGCTGATGAGTAGGCG
PBM binding z-score [1]: 1.89 | PBM binding z-score [2]: 2.89 | PBM binding z-score [3]: -0.721 | PBM binding z-score [4]: -0.6 | PBM binding z-score [5]: 0.508 | PBM binding z-score [6]: 0.271 | PBM binding z-score [7]: -0.637 | PBM binding z-score [8]: 1.34 | PBM binding z-score [9]: -0.0761 | PBM binding z-score [10]: 2.07

ACTTACGGGTCAACGAGGTGATAGCACGCGTATA
PBM binding z-score [1]: 3.7 | PBM binding z-score [2]: 4.4 | PBM binding z-score [3]: 2.02 | PBM binding z-score [4]: 1.22 | PBM binding z-score [5]: 2.44 | PBM binding z-score [6]: 3.94 | PBM binding z-score [7]: 0.307 | PBM binding z-score [8]: 5.09 | PBM binding z-score [9]: 1.19 | PBM binding z-score [10]: 4.04

ATCTCTAGGTAACAAGTTCAGCGAAAGAGAGGAC
PBM binding z-score [1]: 3.7 | PBM binding z-score [2]: 2.88 | PBM binding z-score [3]: 1.31 | PBM binding z-score [4]: 2.15 | PBM binding z-score [5]: 1.32 | PBM binding z-score [6]: 1.9 | PBM binding z-score [7]: 1.83 | PBM binding z-score [8]: 1.15 | PBM binding z-score [9]: 1.27 | PBM binding z-score [10]: 1.81

CCTCGGAGGACAGGAGGTCAGAGCTGTCCGCTTT
PBM binding z-score [1]: 0.39 | PBM binding z-score [2]: 0.452 | PBM binding z-score [3]: -1.92 | PBM binding z-score [4]: -2.09 | PBM binding z-score [5]: 1.28 | PBM binding z-score [6]: 1.81 | PBM binding z-score [7]: -0.0765 | PBM binding z-score [8]: 2.05 | PBM binding z-score [9]: -0.0884 | PBM binding z-score [10]: 2.82

CGACCAAGGTCAATGCTAGGTCAGTGAAAGCATT
PBM binding z-score [1]: 3.29 | PBM binding z-score [2]: 3.59 | PBM binding z-score [3]: -0.925 | PBM binding z-score [4]: -0.0967 | PBM binding z-score [5]: 4.22 | PBM binding z-score [6]: 4.59 | PBM binding z-score [7]: 0.845 | PBM binding z-score [8]: 5.71 | PBM binding z-score [9]: 0.803 | PBM binding z-score [10]: 5.03

CCAGACAGGTGAAAGGTAACTCAGTCTGGTACGC
PBM binding z-score [1]: 2.07 | PBM binding z-score [2]: 3.2 | PBM binding z-score [3]: 0.403 | PBM binding z-score [4]: -0.0766 | PBM binding z-score [5]: 1.36 | PBM binding z-score [6]: 0.838 | PBM binding z-score [7]: 0.027 | PBM binding z-score [8]: 1.99 | PBM binding z-score [9]: 0.208 | PBM binding z-score [10]: 1.4

CCAGACAAGTGAGAAGGTAACTCAGCCTCGATTA
PBM binding z-score [1]: 0.321 | PBM binding z-score [2]: -0.293 | PBM binding z-score [3]: -0.675 | PBM binding z-score [4]: -0.316 | PBM binding z-score [5]: 1.29 | PBM binding z-score [6]: -0.132 | PBM binding z-score [7]: 0.602 | PBM binding z-score [8]: 0.088 | PBM binding z-score [9]: 1.08 | PBM binding z-score [10]: 0.0534

GTACCAAGTTGAATAGGTCGTTGATGAGTAGGCG
PBM binding z-score [1]: -0.264 | PBM binding z-score [2]: 0.17 | PBM binding z-score [3]: 0.192 | PBM binding z-score [4]: 0.767 | PBM binding z-score [5]: 0.638 | PBM binding z-score [6]: 0.225 | PBM binding z-score [7]: 0.216 | PBM binding z-score [8]: 0.609 | PBM binding z-score [9]: 0.578 | PBM binding z-score [10]: 0.926

GCTATTAGTTGAAAGGGCAACCTAATGATTCTCG
PBM binding z-score [1]: 0.686 | PBM binding z-score [2]: 0.831 | PBM binding z-score [3]: 0.904 | PBM binding z-score [4]: 0.354 | PBM binding z-score [5]: 0.978 | PBM binding z-score [6]: 0.94 | PBM binding z-score [7]: 0.54 | PBM binding z-score [8]: 1.56 | PBM binding z-score [9]: 0.795 | PBM binding z-score [10]: 2.02

GGAACGAGGGCAAGCTGATAGCAGAGTTTGATGG
PBM binding z-score [1]: 3.83 | PBM binding z-score [2]: 2.53 | PBM binding z-score [3]: -0.705 | PBM binding z-score [4]: -0.924 | PBM binding z-score [5]: -0.391 | PBM binding z-score [6]: 0.149 | PBM binding z-score [7]: 0.429 | PBM binding z-score [8]: -0.0859 | PBM binding z-score [9]: -0.744 | PBM binding z-score [10]: 2.46

TAGCCTAGGTCATCCAGGGGCCAGTATAGAAAGC
PBM binding z-score [1]: 1.23 | PBM binding z-score [2]: 2.73 | PBM binding z-score [3]: 0.724 | PBM binding z-score [4]: -0.3 | PBM binding z-score [5]: 1.93 | PBM binding z-score [6]: 2.6 | PBM binding z-score [7]: -0.246 | PBM binding z-score [8]: 3.55 | PBM binding z-score [9]: 0.127 | PBM binding z-score [10]: 3.98

CATATAGGGTCAGCTAGGCCAGAGTAGGGACGGC
PBM binding z-score [1]: 2.06 | PBM binding z-score [2]: 2.63 | PBM binding z-score [3]: 1.01 | PBM binding z-score [4]: 0.805 | PBM binding z-score [5]: 1.9 | PBM binding z-score [6]: 2.17 | PBM binding z-score [7]: -0.332 | PBM binding z-score [8]: 3.31 | PBM binding z-score [9]: 0.466 | PBM binding z-score [10]: 3.96

CATACAGGGTCAGCTAGGCCAGAGTGGGGACGGC
PBM binding z-score [1]: 1.06 | PBM binding z-score [2]: 2.57 | PBM binding z-score [3]: -0.069 | PBM binding z-score [4]: 1.07 | PBM binding z-score [5]: 1.44 | PBM binding z-score [6]: 2.19 | PBM binding z-score [7]: 0.0916 | PBM binding z-score [8]: 2.78 | PBM binding z-score [9]: 0.651 | PBM binding z-score [10]: 4.03

GCTCGGAGGACAAGGTCAGAGCGTTGTCCGTAGA
PBM binding z-score [1]: -0.242 | PBM binding z-score [2]: 0.658 | PBM binding z-score [3]: -1.14 | PBM binding z-score [4]: -1.68 | PBM binding z-score [5]: 0.169 | PBM binding z-score [6]: 1.68 | PBM binding z-score [7]: -0.131 | PBM binding z-score [8]: 2.07 | PBM binding z-score [9]: -0.539 | PBM binding z-score [10]: 3.4

TAGCCTAGGTCATGGGGCCAGTATAGTACGCATC
PBM binding z-score [1]: 1.84 | PBM binding z-score [2]: 3.72 | PBM binding z-score [3]: 0.968 | PBM binding z-score [4]: -0.401 | PBM binding z-score [5]: 3.22 | PBM binding z-score [6]: 2.19 | PBM binding z-score [7]: -0.641 | PBM binding z-score [8]: 3.54 | PBM binding z-score [9]: 0.443 | PBM binding z-score [10]: 3.94

ATATGTAGGCTAAGGGTCATTCAGGTTGGTTCGC
PBM binding z-score [1]: 5.51 | PBM binding z-score [2]: 6.21 | PBM binding z-score [3]: 1.21 | PBM binding z-score [4]: 1.43 | PBM binding z-score [5]: 2.35 | PBM binding z-score [6]: 4.78 | PBM binding z-score [7]: 1.76 | PBM binding z-score [8]: 4.17 | PBM binding z-score [9]: 0.917 | PBM binding z-score [10]: 3.36

TCGAGTAGGTTACCAATGGGGCATTCAGCTTTCT
PBM binding z-score [1]: 3.39 | PBM binding z-score [2]: 2.58 | PBM binding z-score [3]: -0.0498 | PBM binding z-score [4]: -0.456 | PBM binding z-score [5]: -0.375 | PBM binding z-score [6]: 0.171 | PBM binding z-score [7]: -0.622 | PBM binding z-score [8]: 0.273 | PBM binding z-score [9]: -0.0206 | PBM binding z-score [10]: 0.992

GCATATAGGTAATACAAGGTGGAAGTCCGATTGT
PBM binding z-score [1]: 4.14 | PBM binding z-score [2]: 2.47 | PBM binding z-score [3]: 1.2 | PBM binding z-score [4]: 0.302 | PBM binding z-score [5]: -0.138 | PBM binding z-score [6]: 0.192 | PBM binding z-score [7]: 0.041 | PBM binding z-score [8]: 0.731 | PBM binding z-score [9]: 0.593 | PBM binding z-score [10]: 0.0105

AGAATGCGGTTACCAAAGATCAGGGAAACGCTTG
PBM binding z-score [1]: -0.0849 | PBM binding z-score [2]: -0.0394 | PBM binding z-score [3]: -0.888 | PBM binding z-score [4]: -0.42 | PBM binding z-score [5]: -0.659 | PBM binding z-score [6]: -0.382 | PBM binding z-score [7]: -0.939 | PBM binding z-score [8]: -0.221 | PBM binding z-score [9]: -0.366 | PBM binding z-score [10]: 0.18

CCTAGCAGGCCATGGTCACTCAAGCATTTCGCTT
PBM binding z-score [1]: 1.57 | PBM binding z-score [2]: 0.401 | PBM binding z-score [3]: -1.7 | PBM binding z-score [4]: -1.39 | PBM binding z-score [5]: -0.683 | PBM binding z-score [6]: -0.611 | PBM binding z-score [7]: -0.713 | PBM binding z-score [8]: -0.498 | PBM binding z-score [9]: -0.226 | PBM binding z-score [10]: 0.678

TAGCCTAGGTCATGAGCCAGTATACCACGCGAAC
PBM binding z-score [1]: 1.81 | PBM binding z-score [2]: 3.11 | PBM binding z-score [3]: -0.211 | PBM binding z-score [4]: 0.0511 | PBM binding z-score [5]: 1.45 | PBM binding z-score [6]: 1.61 | PBM binding z-score [7]: -0.537 | PBM binding z-score [8]: 2.64 | PBM binding z-score [9]: 0.534 | PBM binding z-score [10]: 3.58

GCTATTAGTTGAAAGGTCAACCGAATGATTCTCG
PBM binding z-score [1]: 1.5 | PBM binding z-score [2]: 3.85 | PBM binding z-score [3]: 0.539 | PBM binding z-score [4]: 0.804 | PBM binding z-score [5]: 3.47 | PBM binding z-score [6]: 5.54 | PBM binding z-score [7]: 1.29 | PBM binding z-score [8]: 6.55 | PBM binding z-score [9]: 1.86 | PBM binding z-score [10]: 4.97
